Screens deposited in PubChem by National Center for Advancing Translational Sciences (NCATS).
In the library only some 0.43% were active in any assay of this set; here they are far more common.
GLA inh pH 4.5 – inhibitors of human alpha-galactosidase A at pH 4.5 | P06280 | purified enzyme, 4-MU-alpha-Gal fluorescence, pH 4.5 | activity change, negative = inhibition, % at 105 µM | 230,000 tested, under 10 active | AID 1467;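 also: 0% = full activity with enzyme and -100% = basal without enzyme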
GAA inhib – alpha-glucosidase (human) inhibition; P10253; purified human GAA, 4-MU-alpha-glucoside fluorescence; Potency, µM (top dose mostly 76.9 µM), without a hit: at the top dose activity change, negative = inhibition, hits mostly inhibitors; 0.005% of 200,000 active;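 also: potency is read from the fitted curve at half-maximal effect; plate controls were uninhibited enzyme wells for no effect and no-enzyme background for full effect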
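Human alpha-glucosidase, 4 nM, pre-mixed with test compounds before 400 uM 4-methylumbelliferyl substrate; 20 min room temperature at pH 5.0. Fluorescence read after pH 10 stop; AC50 values from Hill-equation fits.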
N370S GC mod – N370S glucocerebrosidase modulation, Gaucher chaperone candidate | P04062 | N370S GC spleen homogenate, 4MU-glucoside fluorescence | Potency, µM (highest dose often 59.4 µM), without a hit: top-dose activity change, negative = inhibition, most hits filed as inhibitors | 0.092% of 330,000 active | AID 2101;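 also: potency is read from the fitted curve at half-maximal effect; 0% = full enzyme activity and -100% = no enzyme basal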
GAA glycogen – alters human alpha-glucosidase cleavage of glycogen; recombinant GAA, glycogen substrate, Amplex Red glucose oxidase fluorescence; Potency, µM (titrated, usually from 76.4 µM), for the others: at the top dose activity change, negative = inhibition, hits mostly inhibitors; 0.38% of 300,000 active; P10253;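 also: potency is read from the fitted curve at half-maximal effect; 0% = full enzyme reaction and -100% = no-enzyme basal signal; the screen sought inhibitors and activators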
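qHTS, 1536-well; enzyme 4 nM final; cpd up to 77 uM; substrate bovine liver glycogen 30 ug; 50 mM citrate/phosphate pH 5.0, 0.01% Tween-20; 37 C, 40 min; Amplex Red detection 45 min RT; Hill fit → AC50.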
aGlu spleen mod – inhibitors or activators of human alpha-glucosidase in spleen homogenate | 0.006% of 240,000 active | P10253 | Potency, µM (titrated, usually from 79.9 µM), for inactives: top-dose activity change, negative = inhibition, actives largely listed as inhibitors | human spleen homogenate, 4-MU-alpha-glucoside fluorescence;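 also: potency is read from the fitted curve at half-maximal effect; 0% = enzyme with vehicle and -100% = no enzyme basal signal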
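Human spleen homogenate (1 ug) with 4-methylumbelliferyl-alpha-D-glucopyranoside (1 mM final) in 50 mM citrate/phosphate pH 5.0, 0.01% Tween-20; 40 min at 37 C. Stopped at pH 10; 4-MU fluorescence Ex 365/Em 440 nm; AC50 by Hill fit.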
aGal spleen mod – alpha-galactosidase A (human) modulation. P06280. human spleen homogenate, 4MU-alpha-Gal fluorescence, 40 min. Potency, µM (titrated, usually from 80 µM), for inactives: at the highest dose activity change, negative = inhibition, hits mostly inhibitors. 0.008% of 240,000 active;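 also: potency is read from the fitted curve at half-maximal effect; 0% = enzyme with vehicle and -100% = no enzyme basal signal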
Target sequence (P06280 32-429 limits assumed): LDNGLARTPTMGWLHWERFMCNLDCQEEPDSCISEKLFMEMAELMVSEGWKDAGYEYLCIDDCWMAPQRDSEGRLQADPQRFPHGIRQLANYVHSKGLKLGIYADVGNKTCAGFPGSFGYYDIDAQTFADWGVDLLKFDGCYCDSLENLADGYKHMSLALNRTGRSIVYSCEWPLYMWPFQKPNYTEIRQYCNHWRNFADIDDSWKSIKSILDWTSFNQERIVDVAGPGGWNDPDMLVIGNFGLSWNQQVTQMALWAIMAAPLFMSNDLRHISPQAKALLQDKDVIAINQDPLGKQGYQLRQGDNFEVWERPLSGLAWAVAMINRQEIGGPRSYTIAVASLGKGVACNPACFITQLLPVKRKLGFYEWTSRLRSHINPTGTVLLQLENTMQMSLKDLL
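Inhibition or activation of alpha-galactosidase in human spleen homogenate is scored by 4-MU fluorescence after 40 min at 37C, pH 5.0, with 1 mM substrate. AC50s come from concentration-response fitted to the Hill equation.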
* = called active by the depositor; u = inconclusive; x = not tested or not shown; [ ] = dose if it differs, or a comment. Calls follow the shape of the dose curve; as a rule, active = well fitted curve in the direction sought with a large enough effect; inconclusive = small, poorly fitted or top-dose-only effect, or another doubt; inactive = no such curve, though single readings can be large; an effect the other way counts as inactive or inconclusive.

SMILES	GLA inh pH 4.5	GAA inhib	N370S GC mod	GAA glycogen	aGlu spleen mod	aGal spleen mod
CCN(CC)c1ccc(NC(=O)c2cnn3c(C(F)F)cc(-c4ccccc4)nc23)cc1	x	x	x	17.9%[76.3 µM]	x	x
Oc1ccc(/C=N/Nc2nc(-c3cccnc3)nc3ccccc23)c(O)c1	-17.3	x	-28.4%	u	-8.9%	-6.2%
O=C1Cc2cc(S(=O)(=O)N3CCN(c4ccc([N+](=O)[O-])cc4)CC3)ccc2N1	x	x	x	8.23µM*	x	x
Cc1cc(C)c(S(=O)(=O)Nc2ccc(O)cc2)c(C)c1	-2.2	-8.2%	-13.2%	39.8µM*	6.2%	-11.6%
Cc1nc2ccccc2nc1N/N=C/c1ccc(O)cc1	-15.3	x	-27.0%	25.1µM*	1.5%	2.8%
COc1ccc(-c2nc3ncccn3c2Nc2ccccc2)cc1	-6.2	-4.2%	-6.4%	u	4.1%	-1.9%
C=C1C(c2ccc(C)cc2)=CCc2cc(C)cc(C)c21	x	x	u	x	9.1%	10.6%
COc1cccc([C@H](O)Cn2cc(-c3cccc(CON=C(C)C)c3)nn2)c1	x	x	-3.5%[12.8 µM]	x	0.1%[17.4 µM]	7.5%[17.5 µM]
FC(F)(F)c1ccccc1-c1nccc(NCc2ccccc2)n1	-0.4	x	11.2µM*	x	12.7%	0.7%
Cc1c(NCc2nc3ccccc3[nH]2)c(=O)n(-c2ccccc2)n1C	-9.8	-2.9%	-3.1%	11.1µM*	1.2%	4.4%
CO[C@@H]1COC(=O)[C@H](C)NC(=O)C/C=C\[C@@H](C)[C@@H](NS(=O)(=O)c2ccc(C)cc2)COC(=O)C/C=C\[C@@H]1C	x	x	2.7%[12.8 µM]	x	0.5%[17.4 µM]	1.4%[17.5 µM]
Cc1c(N=Cc2nc3ccccc3[nH]2)c(=O)n(-c2ccccc2)n1C	8.0	-8.1%	12.1%	8.91µM*	5.5%	9.5%
COCCCNC(=S)NCCc1ccc(F)cc1	-8.9	0.8%	1.2%	2.5%	6.0%	4.8%
CN(C)c1nc(-c2ccccc2)c2cnn(Cc3ccccc3)c2n1	5.2	6.4%[15.4 µM]	u	4.8%	6.4%	27.2%
CCCCCCCCCCCCCC[C@@H](O)[C@@H](O)[C@@H](N)CO	x	x	-15.3%	x	-11.3%	4.3%
Cc1cccc(C=Nc2ccc3c4c(cccc24)CC3)c1O	-6.6	7.1%	-10.6%	14.1µM*	3.4%	16.9%
O=C(CCOc1ccccc1)N1CCN(c2ccc(O)cc2)CC1	-3.2	x	11.8%	6.31µM*	3.5%	2.4%
CC(Cc1cccs1)NC(=O)CCCn1nnnc1CN1CCOCC1 (centres undefined)	x	x	-20.0%	0.5%[76.3 µM]	x	x
OC[C@@H]1OC(O)[C@H](O)[C@H](O)[C@H]1O (some centres undefined)	x	x	3.9%	x	8.9%	3.4%
C=CC1=C2C=C(C3CC3)N(Cc3ccco3)C=C2C(=O)C(C)(OC(=O)c2ccco2)C1=O (centres undefined)	7.8	x	-13.7%[12.8 µM]	x	2.3%[17.4 µM]	-3.5%[17.5 µM]
CCN(CC)S(=O)(=O)c1cc([N+](=O)[O-])ccc1NNC(=O)Nc1ccc(F)cc1	-6.4	-4.0%	-3.1%	u	-9.7%	-12.5%
CC(=O)N1CCN(CC(=O)Nc2cc([N+](=O)[O-])ccc2Cl)CC1	-2.4	4.0%	-9.2%	-0.1%	3.0%	4.2%
COCCCNC(=S)NNC(=S)Nc1ccc(F)cc1F	-2.7	1.5%	13.1%	15.7µM*	0.1%	3.7%
COc1ccc(C(=O)CCNc2ccc(F)cc2)cc1	5.6	x	-3.5%	-5.4%	-4.1%	-6.7%
CC1CCC2C(=O)N3C(CCC(C)[C@@H]3c3ccc(Br)cc3)C(=O)N2C1c1ccc(Br)cc1 (some centres undefined)	x	x	2.3%[12.8 µM]	x	0.9%[17.4 µM]	-9.6%[17.5 µM]
SMILES	GLA inh pH 4.5	GAA inhib	N370S GC mod	GAA glycogen	aGlu spleen mod	aGal spleen mod
COc1ccc(S(=O)(=O)N2CCC(C(=O)Nc3ccc(Oc4ccccc4)cc3)CC2)cc1OC	x	x	x	11.2µM*	x	x
CCc1cccc(N(C)C(N)=Nc2cccc3ccccc23)c1	-4.2	x	12.6µM*	-3.4%	-9.0%	9.7%
O=[N+]([O-])c1ccccc1NC(=S)N/N=C/c1ccc(O)c(O)c1	3.1	-7.3%	-10.9%	3.55µM*	-5.7%	-9.3%
CCOC(=O)NC1(NCc2ccccc2)Oc2ccccc2O1	-4.0	4.1%	-1.3%	15.7µM*	1.4%	5.1%
COc1cccc([C@@H]2Oc3ccc(OC)cc3C[C@H]2OC(=O)N[C@H](C)C2CCCCC2)c1	-2.8	x	-7.6%	x	-12.4%	-4.2%
Cc1ccc(N/C=C2/Sc3ccccc3NC2=O)cc1	7.5	8.7%	-3.1%	u	-7.5%	3.3%
O=C(NNC(=S)NC1CCCCC1)c1ccc(Cl)s1	0.4	u	1.0%	50.1µM*	-14.0%	2.8%
Oc1ccc(Nc2nc(-c3ccc4ccccc4c3)cs2)cc1	1.7	u	u	5.62µM*	10.2%	10.2%
O=C(O)c1ccc(/C=N/n2cc(-c3ccccc3)[nH]c2=S)cc1	0.6	x	-2.2%	28.2µM*	-0.8%	9.9%
Nc1nc(-c2ccccc2)c(N=Nc2ccccc2Cl)s1	-6.5	-7.6%	10µM*	2.7%	-7.4%	-4.2%
OC(COC(c1ccc(Cl)cc1)c1ccc(Cl)cc1)CN1CCc2ccccc2C1 (centres undefined)	-10.0	-2.2%	7.94µM*	8.1%	-0.9%	-3.7%
FC(F)(F)c1ccc2c(c1)NCC1CCCN21 (centres undefined)	4.7	2.9%	2.6%	6.31µM*	5.0%	8.2%
Cc1ccc(Nc2c(-c3ccc(N4CCOCC4)cc3)nc3ncccn23)c(C)c1	-1.3	3.0%	-24.2%	31.6µM*	4.0%	-0.4%
CO[C@@H]1COC(=O)[C@H](COCc2ccccc2)NC(=O)C/C=C\[C@@H](C)[C@H](OC)COC(=O)[C@H](COCc2ccccc2)NC(=O)C/C=C\[C@H]1C	x	x	-7.0%[12.8 µM]	x	-3.4%[17.4 µM]	-7.3%[17.5 µM]
CCN(CC)S(=O)(=O)c1cc([N+](=O)[O-])ccc1NNC(=O)Nc1ccccc1OC	-4.1	5.7%	2.3%	22.2µM*	-3.2%	-1.2%
Nc1ncnc2c1nc(Br)n2C1O[C@H]2COP(=O)(O)O[C@@H]2C1O (some centres undefined)	-2.7	x	1.3%	x	3.4%	4.7%
COc1cccc(/C=N/c2oc(-c3ccccc3)cc2C#N)c1O	-10.6	-3.7%	-16.2%	28µM*	-8.3%	1.6%
Cc1cccc(-c2ccc(C=Nc3c(C)n(C)n(-c4ccccc4)c3=O)o2)c1	0.2	-16.3%	0.7%	3.95µM*	3.6%	6.3%
CCOC(=O)Cc1csc(NC(=O)NC2(C(F)(F)F)Oc3cc(Cl)c(Cl)cc3O2)n1	5.3	-0.5%	4.9%	8.84µM*	1.3%	-1.8%
CCn1ccnc1CN(C)Cc1cn(-c2ccc(C)cc2)nc1-c1ccc(F)cc1	-18.0	-1.5%	6.31µM*	-11.6%	4.0%	10.2%
COc1cccc(NC(=S)NNC(=O)C(C)n2nc(C)c([N+](=O)[O-])c2C)c1 (centres undefined)	2.7	0.3%	15.1%	10µM*	8.5%	14.6%
COc1ccc(S(=O)(=O)NNC(=O)c2cc3cc4ccccc4nc3s2)cc1	-13.6	u	-20.9%	12.5µM*	0.1%	-12.1%
CCOc1ccc(N(CC(=O)NCc2ccc(C)cc2)S(=O)(=O)c2c(C)[nH]c(=O)[nH]c2=O)cc1	x	x	u	-5.2%[76.3 µM]	x	x
